Structures are written as SMILES. Among all 290,000 compounds or so, about 1,800 (0.62%) were called active. This excerpt belongs to a sample that is enriched for actives. Unmarked numbers belong to inactive results. Rule as the data show it: active = inhibition above about 50%; inactive = the rest.

This test is described as follows: NOD2 signaling inhibitors, cell-based, luminescence, uHTS, HEK293 (AID 1566). To be noted: HEK293 NOD2/NF-kB luciferase reporter, at 4 µM, hits give high values.
For the molecule `O=C(Nc1cccc([N+](=O)[O-])c1)Nc1ccc2c(c1)CCC2`, the inhibition is -35.7%.

For `COc1ccc(S(=O)(=O)N(C)C(C)CCc2ccco2)cc1` (stereo not drawn), the inhibition was -3.3%. The same measure for `OCC[C@@H]1C[C@H](O)[C@@H](O)[C@]2(Cc3ccccc3CCO2)O1`: -4.1%; for `CS(=O)(=O)N(CC(=O)NCCSCc1ccccc1Cl)c1ccc(F)cc1`: 3%; for `Cn1nnc2cc(C(=O)NCc3ccc4c(c3)OCO4)ccc21`: -37.1%. The same measure for `Cc1ncc(CO)c(CNc2ccc(-c3nc4ccccc4[nH]3)cc2)c1O`: -99.7%. For `Cc1cc(C)c2c(N)c(C(=O)Nc3nccs3)sc2n1` the value was -123%; for `Cc1ccc(C#N)c(SCc2nnc(-c3ccc(Cl)cc3)o2)n1`, 67.8% (active); for `COc1ccc(N2C(N)=NC(N)=NC2(C)C)cc1`, -2.7%. As for `CCOC(=O)c1cccc(NC(=O)c2ccc(NC(=O)C3CCCO3)cc2)c1` (stereo not drawn), the inhibition is 5.8%. The same measure for `CSc1ccccc1OCc1cc(C(=O)N2CCSCC2)no1`: -40.6%; for `N#CC(c1nc2ccccc2nc1N1CCCCC1)S(=O)(=O)c1ccc(Cl)cc1` (stereo not drawn): 55.3% (active); for `COc1sc(SC)cc1/C=N/NC(=O)c1ccncc1`: 12.3%. The same measure for `Cc1cccnc1NC(=O)CCNC(=O)c1ccccc1Cl`: -22.7%; for `COc1cc(-c2nc(-c3ccccn3)no2)cc(OC)c1OC`: -18.2%; for `Nc1nc(Nc2cccc(Cl)c2)nc(NCCO)c1[N+](=O)[O-]`: 15.3%. The same measure for `CCc1ccc(N(C(=O)Cn2nnc(-c3ccccc3)n2)C(C(=O)NC2CCCCC2)c2ccccn2)cc1` (stereo not drawn): 5.5%; for `CC(=O)N1N=C(c2ccco2)CC1c1cccs1` (stereo not drawn): -8.2%. `COc1ccccc1N1C(=O)c2ccc(C(=O)Nc3ccccc3O)cc2C1=O`: the inhibition was -3.6%. The same measure for `C/C(CC(=O)Nc1ccc(Cl)c(Cl)c1)=N\NC(N)=S`: -15.1%. The same measure for `Nc1cccc(Oc2ccc3c(c2)C(=O)NC3=O)c1`: -12.7%; for `COC(=O)COc1ccc(S(=O)(=O)Nc2cc([N+](=O)[O-])ccc2C)cc1`: 8.7%; for `Cc1ccc(OCC(=O)c2cc(C)n(C3CC3)c2C)c([N+](=O)[O-])n1`: 11.3%. For `C=CCNC(=O)c1c(Cl)cccc1Cl` the value was 11.9%. For `COc1cccc(Oc2c(C)oc3c(CN4CCCCC4)c(O)ccc3c2=O)c1`, the inhibition was 18.7%. For `CC(C)Cc1ccc(C(C)C(=O)Nc2ccccc2O)cc1` (stereo not drawn), the inhibition was 22.9%. For `O=C(CNC(=S)N(CCCN1CCOCC1)Cc1cccs1)N1CCCCCC1` the value was -0.9%; for `O=C(c1cnccn1)N1CCc2c([nH]c3ccccc23)C1c1cccc(Cl)c1` (stereo not drawn), -198%.

Regarding `Cc1ccc(NC(=O)C(CC(C)C)NC(N)=O)cc1Cl` (stereo not drawn), the inhibition is -3.3%.

In the case of `Cc1cc(C2=NNC(=NC3CC3)SC2)c(C)n1-c1c(C)n(C)n(-c2ccccc2)c1=O`, the inhibition was -1.3%.

Consider `Cc1cc(-c2csc(N)n2)c(C)n1Cc1ccco1`, for which the inhibition is 1.7%.

For the molecule `CCN(CC)c1ccc(/C=N/NC(=O)C(O)(c2ccccc2)c2ccccc2)o1`, the inhibition was 3.6%. With `COc1ccc(-c2nsc3c(N4CCCCC4)ncnc23)cc1`, the inhibition was -13.3%. Turning to `O=C(O)c1c2c(nc3ccccc13)/C(=C/c1ccc(O)cc1)CCC2`, the inhibition is 11.1%.

Turning to `CCN(CC)c1ccc2nc3ccccc3[n+](CC)c2c1`, the inhibition is 74.8% (active).

As for `Cc1ccc(C(=O)N/C(=C\c2ccc(-c3ccccc3[N+](=O)[O-])o2)C(=O)NCCN(C)C)cc1`, the inhibition was 50.5% (active). For `c1ccc(-c2ccccc2OCCCN2CCOCC2)cc1` the value was -29.3%; for `CC1Cc2ccccc2N1S(=O)(=O)c1cccc(C(=O)OCC(=O)NC2CCS(=O)(=O)C2)c1` (stereo not drawn), -8.8%; for `Cc1nc(N2CCN(c3ccccn3)CC2)c2c(C)c(C(=O)Nc3ccc(F)cc3F)sc2n1`, 3.4%. The same measure for `CCCCCN1C=CC(=C2C(=O)c3ccccc3C2=O)C=C1`: 73.5% (active). For `CCCOc1ccc(C(O)(CCC)CCN2CCCCC2)cc1` (stereo not drawn) the value was 3.4%.

With `O=C(OCc1nc2ccccc2s1)c1cc2ccccc2oc1=O`, the inhibition is -0.9%. The same measure for `Cc1ccc(-c2cc3c(N=O)c4ccccc4c-3n[nH]2)cc1`: 70.7% (active); for `O=C(CNc1ccccc1)N/N=C/c1ccc([N+](=O)[O-])o1`: 46.1%; for `Cn1c(=O)c2c(-c3ccc(OC(F)F)cc3)cc(-c3ccccc3)nc2n(C)c1=O`: -4.7%. The same measure for `C/C(Cn1nnc([N+](=O)[O-])n1)=N\NC(=O)c1ccc(O)cc1`: 37.7%. `O=C(COc1ccc(Cl)cc1Cl)Nc1ccccc1NS(=O)(=O)c1cccs1`: the inhibition was 25.1%. The same measure for `CCCn1c(=O)c(Cc2ccccc2)c(O)c2ccccc21`: 6.4%; for `CCOC(=O)N1CCN(C(=O)C2CCCN(c3ncnc4c3nc3n4CCCCC3)C2)CC1` (stereo not drawn): 7.5%.

Consider `O=C(Nc1ccc(C(=O)N2CCOCC2)cc1)c1cccc(Br)c1`, for which the inhibition was 8%.

As for `NC(=O)c1cc([N+](=O)[O-])ccc1NCCN1C(=O)c2ccc(C(=O)O)cc2C1=O`, the inhibition was 17.5%. For `CC(=O)c1cc(CC=C(C)C)c(O)cc1O` the value was 30.8%; for `O=C(CSc1nnnn1C1CCCCC1)NNC(=O)c1ccco1`, 5.4%; for `c1ccc(-c2csc3nnc(SCc4ccc5c(c4)OCCO5)n23)cc1`, 33.7%.

Regarding `COc1ccc2cc3cc(C(=O)NCCC(C)C)oc3nc2c1`, the inhibition was 10.4%. For `CSc1ccc(C2N=C(c3ccccc3)NO2)cc1` (stereo not drawn) the value was -83.4%; for `CC1Cc2ccccc2N1c1ncnc(N)c1[N+](=O)[O-]` (stereo not drawn), 82.8% (active). For `Oc1ccc(-c2nc3ccccc3s2)cc1` the value was -198%; for `O=C(Nc1ccccc1)C1COc2ccccc2O1` (stereo not drawn), -18.8%. For `COc1ccccc1CNC(=O)CCc1nnc2ccc(NCCCN3CCCC3=O)nn12` the value was 12.8%; for `Cc1cccnc1CCNC(=O)c1ccc(OC2CCN(Cc3ccccn3)CC2)cc1`, 2.1%; for `CC1CCN(S(=O)(=O)c2nnc(NC(=O)c3cccc([N+](=O)[O-])c3)s2)CC1`, 37.1%. Take `CCCC(=O)N(CCN1CCOCC1)c1nc2c(C)ccc(C)c2s1`: the inhibition was 10.7%.

(Values after PubChem BioAssay AID1566 (Sanford-Burnham Center for Chemical Genomics, 2009).)
